Experimental data published in PubChem BioAssay AID1745846 (National Center for Advancing Translational Sciences (NCATS), 2022).
About 30 (2%) of roughly 1,400 compounds were called active. Roughly 15% stayed inconclusive and do not appear here. Only a selection was taken, and actives are over-represented in it overall. Unmarked numbers belong to inactive results. Calls follow the shape of the dose curve; as a rule, active = well fitted inhibition curve with a large enough effect; inconclusive = small, poorly fitted or top-dose-only effect; inactive = flat fitted curve, though single readings scatter.

Assay: Firefly Luciferase Counterscreen for Inhibitors of ATXN expression
Conditions: luminescence; series mostly up to 57.5 µM; activity change, negative = inhibition: at the top concentration
Excerpt: University of Utah School of Medicine, Salt Lake City, Utah
Spinocerebellar ataxia type 2 (SCA2) is a multisystem neurodegenerative disease caused by a dominantly acting mutation leading to expansion of a polyQ domain in the ataxin-2 protein (ATXN2). SCA2 patients develop progressive ataxia and later lose function in other neuronal systems. Prominent parkinsonian signs develop in some patients. Like many neurodegenerative disorders, no symptomatic or disease-modifying treatments are known.
The primary objective of the proposed research is to identify compounds inhibiting ATXN2 expression and to test them for efficacy in SCA2 mouse models. We have developed a cell-based assay paired with an in vivo mouse model using identical luciferase expression constructs. This approach takes advantage of an ATXN2-luciferase transgene, with the luciferase gene flanked by the upstream and downstream portions of the ATXN2 gene. Here we describe a 5-7 dose quantitative high thoroughput screen (qHTS) for compounds lowering ATXN2 expression. We screened the NIH Molecular Libraries Small Molecule Repository (MLSMR) and NCGC's mechanistically annotated (MIPE) and drug repurposing (NPC) collections of compounds for lowering expression of an ATXN2-luciferase reporter in HEK-293 cells. The assay is a multiplexed cell viability assay to ensure target reduction in the absence of cytotoxicity. Secondary qHTS assays included a CMV-luciferase reporter expressed in HEK-293 cells as well as a biochemical assay using recombinant luciferase to detect inhibitors of the reporter enzyme. Compounds that inhibit ATXN2 expression but is not cytotoxic were selected for confirmatory and secondary screens.
PROTOCOL TABLE (as described by Inglese J, Shamu CE and Guy RK. 2007)
SEQUENCE No. (e.g., 1, 2, 3, etc.); […] (e.g., Cells, Incubation, Reagent, etc.); VALUE; DESCRIPTION.
2; Compounds; 23 nL; Kalypsis pintool (Wako USA) equipped with a 1536-well pin head.
3; Enzyme; 1 uL; recombinant firefly luciferase (prepared in 50 mM Tris HCl pH7.5, 10 mM MgCl2, 0.05% BSA, 0.01% Tween20) at final concentration of 10 nM. Wells containing buffer only were used as control (set as 100% inhibition when normalizing data).
4; Incubation; 10 min; room temperature.
5; Detection; Luminescence; Viewlux plate reader (PerkinElmer).
NOTES (numbers refer to Sequence numbers above)
1. Luciferase substrate is added to 1536 well, Greiner white assay plate. Evaporation was prevented by covering assay plates with metal lids containing holes to allow gas diffusion.
2. Compounds were added in a dose response manner with the final concentrations of 57, 11.4, 2.28, 0.46, 0.091, 0.018, 0.0037 uM. Vehicle-only plates, with DMSO being pin-transferred to columns 5-48, were inserted uniformly at the beginning and the end of each library to monitor and record any shifts in assay performance.
3. Recombinant firefly luciferase (10 nM final concentration) is added to the assay plate.
5. End-point luminescence is then measured on the Viewlux (PerkinElmer) imager equipped with a clear emission filter using a 2 sec exposure.
Inglese J, Shamu CE and Guy RK, Reporting data from high throughput screening of small molecule libraries, Nature Chemical Biology, 2007, 3(8): 438-441. doi.org/10.1038/nchembio0807-438.
% is scaled to controls: 0 for no effect and ±100 for the full control effect; potency is read from the fitted curve at half-maximal effect.

With `O=C(CN1CCCC1)N/N=C/c1c(O)ccc2ccccc12` as the molecule, how does the “activity change, negative = inhibition” value read?
The value was -4.95%.

For `CCOC(=O)c1c(C)nn(-c2ccc(NC(=O)c3cccs3)cc2)c1C`, which “activity change, negative = inhibition” value is on record?
The value was -9.56%.

With `COc1ccc(C(=O)c2sc(Nc3ccccc3)nc2N)cc1OC` as the molecule, how does the “activity change, negative = inhibition” value read?
Its value is -16.4%.

Which “activity change, negative = inhibition” value does the source give for `Cc1cccn2c(=O)c(/C=C(\C#N)C(N)=O)c(N3CCN(c4cccc(Cl)c4)CC3)nc12` here?
The value was 0.85%.

With `CCOC(=O)N1CCC(c2cc(=O)n3[nH]c(C)c(-c4ccc(F)cc4)c3n2)CC1` as the molecule, how does the “activity change, negative = inhibition” value read?
Its value is -8.39%.

Which “activity change, negative = inhibition” value does the source give for `CCn1c2ccccc2c2cc(/C=N/NC(=O)c3ccccc3)ccc21` here?
Its value is -10%.

With `C=CCc1cccc(/C=N/NC(=O)CCC(=O)Nc2ccc(F)cc2)c1O` as the molecule, how does the “activity change, negative = inhibition” value read?
The value was 2.3%.

With `O=C(NCc1ccccc1)c1ccc(C(=O)N(C2CCCCC2)C2CCCCC2)cc1` as the molecule, how does the “activity change, negative = inhibition” value read?
The value was 0.27%.

For `Cc1cc2oc3cc(NCCC4CCCN4C)ccc3c(=O)c2cc1C` (stereo not given), which Potency is on record?
Its Potency is 10 µM (active).

For `C/C(=N\NC(=O)Cc1ccc(Cl)cc1)c1ccccc1O`, which “activity change, negative = inhibition” value is on record?
Its value is -5.39%.

For `Cc1ccccc1C(=O)N/N=C/c1ccc([N+](=O)[O-])s1`, which Potency is on record?
The Potency was 3.55 µM (active).

Which Potency does the source give for `CC1CCCN(c2ncnc3c2cnn3-c2ccc(Cl)cc2)C1` (stereo not given) here?
The Potency was 0.0891 µM (active).

Which “activity change, negative = inhibition” value does the source give for `CCC(=O)NNC(=S)NC(=O)c1ccc(C)cc1` here?
The value was -8.2%.

Which “activity change, negative = inhibition” value does the source give for `Cc1nc2ccccc2c(=O)n1/N=C/c1c(O)ccc2oc3c(c12)CCCC3` here?
The value was -0.379%.

With `COC1CC(C)C(OC)c2cc(O)cc(c2O)NC(=O)C(C)=CC=CC(C)C(OC(N)=O)C(C)=CC(C)C1OC` (stereo not given) as the molecule, how does the “activity change, negative = inhibition” value read?
The value was -11.5%.

For `COc1ccc(-c2cnc3c(NC=O)cc(-c4ccccc4OC)cn23)cc1OC`, which “activity change, negative = inhibition” value is on record?
The value was -3.03%.

For `Cc1cc(/C=N/n2c(COc3ccccc3)nc3ccccc3c2=O)c(O)c([N+](=O)[O-])c1`, which Potency is on record?
Its Potency is 15.8 µM (active).

With `Cc1ccc(-c2cn(-c3ccc(OC(F)F)cc3)c3[n+]2CCCCC3)cc1` as the molecule, how does the “activity change, negative = inhibition” value read?
Its value is -0.299%.

Which “activity change, negative = inhibition” value does the source give for `COc1ccc(CC(N)c2csc(NC(=O)c3cccc(OC(F)(F)F)c3)n2)cc1` (stereo not given) here?
The value was -2.7%.

Which “activity change, negative = inhibition” value does the source give for `CC(CCc1ccccc1)NC(=O)c1ccc(C(=O)NC(C)CCc2ccccc2)cc1` (stereo not given) here?
The value was 1.04%.

For `CN1CCN(c2ccc(-c3cc(NC=O)c4ncc(-c5ccc(F)c(Cl)c5)n4c3)cc2)CC1`, which Potency is on record?
Its Potency is 15.8 µM (active).

Which “activity change, negative = inhibition” value does the source give for `S=C(NCc1cccnc1)Nc1ccc(Oc2ccc(Cl)cc2)cc1` here?
Its value is -0.796%.

Which “activity change, negative = inhibition” value does the source give for `COc1ccc2oc(/C=C/N(C)C)c(C(=O)c3ccc(Cl)cc3)c2c1` here?
Its value is -4.4%.

For `CN(C(=O)c1cnc(N2CCN(c3ncccn3)CC2)c2ccccc12)c1ccc(Cl)cc1`, which “activity change, negative = inhibition” value is on record?
Its value is 2.16%.

For `Cc1cc(C(=O)N/N=C/c2ccc([N+](=O)[O-])s2)n[nH]1`, which “activity change, negative = inhibition” value is on record?
The value was -6.06%.

Which “activity change, negative = inhibition” value does the source give for `Cc1cc(N/N=C/c2ccccc2[N+](=O)[O-])nc(-n2nc(C)cc2C)n1` here?
The value was -3.89%.

For `CCc1ccc(NC(=O)COc2ccc(/C=C(/C#N)c3nc4ccccc4[nH]3)cc2OC)cc1`, which “activity change, negative = inhibition” value is on record?
The value was 2.59%.

With `O=C(COc1nsnc1N1CCOCC1)N/N=C/c1ccccc1O` as the molecule, how does the “activity change, negative = inhibition” value read?
The value was -13.4%.

With `Cc1sc(NC(=O)c2cc(-c3ccc(Cl)cc3)nc3ccccc23)c(C(N)=O)c1C` as the molecule, how does the Potency read?
The Potency was 25.1 µM (active).

Which “activity change, negative = inhibition” value does the source give for `COc1cc(/C=C(/C#N)C(=O)NCCc2c[nH]c3ccccc23)ccc1OCc1ccccc1F` here?
The value was 1.42%.

Which “activity change, negative = inhibition” value does the source give for `Cc1sc2ncnc(NCC(O)c3ccc([N+](=O)[O-])cc3)c2c1C` (stereo not given) here?
Its value is -0.514%.

For `CCCC(NCC(O)COc1ccc(-c2ccccc2)cc1)c1ccccc1` (stereo not given), which “activity change, negative = inhibition” value is on record?
Its value is -3.86%.

For `CC(=O)Oc1ccc(N(C(C)=O)S(=O)(=O)c2ccc(C)cc2C)c2ccccc12`, which “activity change, negative = inhibition” value is on record?
The value was -6.82%.

Which “activity change, negative = inhibition” value does the source give for `Clc1ccc(C[n+]2cc(-c3ccccc3)n3c2CCCCC3)c(Cl)c1` here?
Its value is 5.15%.

For `COc1cccc(S(=O)(=O)NCc2ccc(C(=O)Nc3cccc(Cl)c3)cc2)c1`, which “activity change, negative = inhibition” value is on record?
The value was -2.18%.

With `NC(Cc1ccccc1)c1csc(Nc2ccc(C(F)(F)F)cn2)n1` (stereo not given) as the molecule, how does the “activity change, negative = inhibition” value read?
Its value is 1.9%.

Which Potency does the source give for `CN1OC[C@@H]2CN[C@H](c3ccc(-c4cc5ccccc5o4)cc3)C[C@@H]21` here?
The Potency was 0.316 µM (active).

For `COc1ccccc1-c1cc(NC=O)c2ncc(-c3ccc(F)cc3)n2c1`, which “activity change, negative = inhibition” value is on record?
The value was -1.97%.

For `Cc1cc(NC(c2cccnc2)c2ccc3cccnc3c2O)no1` (stereo not given), which “activity change, negative = inhibition” value is on record?
The value was -3.83%.

With `CC(=O)Nc1cccc(-c2ccnc3c2CC(C)(C(=O)Nc2cccc(Oc4ccccc4)c2)O3)c1` (stereo not given) as the molecule, how does the “activity change, negative = inhibition” value read?
The value was -1.45%.

With `CC(=O)Nc1ccc(CNc2nc(NC(C)C)nc3cc(-c4ccccc4)sc23)cc1` as the molecule, how does the Potency read?
The Potency was 14.1 µM (active).

For `CC(=O)Nc1cccc(-c2ccnc3c2CC(C)(C(=O)Nc2ccc(Cl)c(C(F)(F)F)c2)O3)c1` (stereo not given), which “activity change, negative = inhibition” value is on record?
The value was -1.06%.

With `CCOc1ccc(-n2c(-c3ccccc3)c[n+]3c2CCCCC3)cc1` as the molecule, how does the “activity change, negative = inhibition” value read?
Its value is -2.5%.

With `O=C(CSc1nnc(-c2ccc(Br)cc2)o1)Nc1cccc(C(=O)O)c1` as the molecule, how does the Potency read?
The Potency was 3.98 µM (active).

For `CN1CCN(c2cc(-c3cc(O)c4ncccc4c3)ccn2)CC1`, which “activity change, negative = inhibition” value is on record?
The value was -1.23%.

With `O=C(c1c(F)cccc1F)N1CCCC(c2nc(-c3ccc(Cl)cc3)no2)C1` (stereo not given) as the molecule, how does the “activity change, negative = inhibition” value read?
Its value is -10.2%.

Which “activity change, negative = inhibition” value does the source give for `CC1C(=O)C(C)C(c2cc(Br)ccc2O)NC1c1cc(Br)ccc1O` (stereo not given) here?
Its value is -3.17%.

Which “activity change, negative = inhibition” value does the source give for `O=C(CNC(=O)c1ccccc1Br)N/N=C/c1ccccc1O` here?
The value was -5.02%.

For `Cc1ccc(Cl)cc1N1CCN(C(=O)CCS(=O)(=O)c2ccc3c(c2)NC(=O)CO3)CC1`, which “activity change, negative = inhibition” value is on record?
Its value is 2.23%.

For `O=C(Nc1nc2cc(Cl)ccc2s1)C1CCCN(S(=O)(=O)c2cccc3cccnc23)C1` (stereo not given), which “activity change, negative = inhibition” value is on record?
The value was -4.41%.
